The values below come from PubChem BioAssay (NCI).

The structures appear in SMILES notation. The panel holds about 83,000 compounds, 20% with a hit somewhere; the sample as a whole holds those more often.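 Interpretation: 100, growth as untreated; towards 0, rising growth inhibition; 0, no net growth; 0 to -100, cell death. Compounds scoring below 10 were considered active.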 Values without a mark were called inactive. The source made the active and inactive calls.

Some test systems named below: DU-145 prostate; K-562 leukemia; MALME-3M melanoma; MDA-MB-231 breast; RXF 393 renal; SF-268 CNS; SF-295 CNS; SF-539 CNS; M14 melanoma; HCT-15 colon; HT29 colon; SNB-75 CNS; SNB-19 CNS; U251 CNS; PC-3 prostate; SK-MEL-5 melanoma; UACC-62 melanoma; LOX IMVI melanoma; SK-MEL-28 melanoma; UACC-257 melanoma.
Holding throughout (test): NCI-60 one-dose screen, 48 h (100 = growth as untreated, 0 = no growth, -100 = all killed)
Conditions in all cases: 10 µM unless noted

As for `CCOC(=O)c1sc2ccc(NCc3nc[nH]c3C)cc2c1NC(=O)c1cc(OC)c(OC)c(OC)c1`, the growth in the assay with DU-145 prostate is 86.7%; in the assay with K-562 leukemia it was 44.2%; in the assay on MALME-3M melanoma it was 80.1%; with MDA-MB-231 breast, 73.3%; in the assay on RXF 393 renal, 79.2%; with SF-268 CNS it was 98%. For the same compound, the growth with SF-295 CNS was 97.3%; in the assay with SF-539 CNS, 91.7%; in the assay on M14 melanoma, 96.8%; with HCT-15 colon, 92.7%; in the assay with HT29 colon it was 88.9%; with SNB-75 CNS, 92.8%. The growth with SNB-19 CNS is 93%; in the assay with U251 CNS, 92.3%; in the assay with PC-3 prostate, 85%; with SK-MEL-5 melanoma it was 96.9%; with UACC-62 melanoma it was 92.9%; in the assay on LOX IMVI melanoma, 67.9%. Besides, the growth with SK-MEL-28 melanoma is 83%.

Turning to `CCCCCCCC/C=C\CCCCCCCC(=O)Oc1cccc2cccnc12`, the growth in the assay with DU-145 prostate was 78.5%; in the assay with K-562 leukemia, 73.9%; in the assay on MALME-3M melanoma it was 117%; in the assay on MDA-MB-231 breast it was 106%; with RXF 393 renal, 47.6%; in the assay on SF-268 CNS, 90.8%. Besides, the growth in the assay on SF-539 CNS is 102%; in the assay on UACC-257 melanoma it was 2.81% (active); in the assay with M14 melanoma, 90.3%; in the assay with HCT-15 colon, 81.8%; in the assay on HT29 colon, 137%; in the assay with SNB-75 CNS, 149%. In addition, the growth in the assay on SNB-19 CNS is 103%; with U251 CNS, 91%; in the assay on PC-3 prostate, 114%; in the assay on SK-MEL-5 melanoma it was 102%; in the assay with UACC-62 melanoma, 99.8%; in the assay on LOX IMVI melanoma it was 79.8%. Further, the growth in the assay with SK-MEL-28 melanoma was 176%.

As to `CCCCNC(=O)NS(=O)(=O)c1ccc(N2N=C(c3ccc(C)cc3C)CC2c2ccc(N(C)C)cc2)cc1` (stereo not given), the growth is 84.8% in the assay on DU-145 prostate; 44.4% with K-562 leukemia; 101% in the assay with MALME-3M melanoma; 80.1% in the assay on MDA-MB-231 breast; 79.5% in the assay with RXF 393 renal; 79.9% in the assay on SF-268 CNS. For the same compound, the growth with SF-539 CNS was 62.6%; in the assay with UACC-257 melanoma, 66.1%; with HCT-15 colon it was 35.3%; with HT29 colon, 62%; with SNB-75 CNS it was 75.4%; in the assay with SNB-19 CNS, 75.6%. For the same compound, the growth with U251 CNS was 37%; in the assay on PC-3 prostate, 38%; in the assay on SK-MEL-5 melanoma, 47%; with UACC-62 melanoma, 54.8%; in the assay on LOX IMVI melanoma, 52.2%; in the assay on SK-MEL-28 melanoma it was 45.5%.

On to `COc1ccc(C2=NC(=O)NC2c2ccc(OC)cc2)cc1` (stereo not given), for which the growth in the assay with DU-145 prostate is 88.5%; with K-562 leukemia, 21.2%; in the assay with MALME-3M melanoma, 75.5%; with MDA-MB-231 breast, 73.9%; in the assay on RXF 393 renal, 108%; with SF-268 CNS, 73.3%. The growth in the assay with SF-295 CNS is 79.7%; in the assay with SF-539 CNS, 62.4%; in the assay with UACC-257 melanoma it was 105%; in the assay on HCT-15 colon, 48.4%; in the assay on HT29 colon, 37.2%; in the assay on SNB-75 CNS it was 46.7%. In addition, the growth was 58.5% in the assay with SNB-19 CNS; 74.6% in the assay on U251 CNS; 63% in the assay on SK-MEL-5 melanoma; 47.2% in the assay on UACC-62 melanoma; 64% in the assay with LOX IMVI melanoma; 72.6% in the assay with SK-MEL-28 melanoma.

Take `Cc1c(C(N)=O)sc2nc(C)n(/N=c3\scc(-c4ccccc4)n3Cc3ccccc3)c(=O)c12`: the growth is 42.2% with DU-145 prostate; 8.42% (active) with K-562 leukemia; 60.5% in the assay with MALME-3M melanoma; 43% with MDA-MB-231 breast; -5.46% (active) in the assay with RXF 393 renal; 21.3% in the assay with SF-268 CNS. For the same compound, the growth is 22.2% with SF-539 CNS; 4.85% (active) with UACC-257 melanoma; 36.4% in the assay on M14 melanoma; 14.9% with HCT-15 colon; 79.5% with HT29 colon; 54.8% in the assay with SNB-75 CNS. The growth in the assay with SNB-19 CNS was 29.4%; in the assay with U251 CNS it was 7.76% (active); in the assay with PC-3 prostate it was 1.97% (active); in the assay on SK-MEL-5 melanoma, 7.44% (active); with UACC-62 melanoma, 27.7%; in the assay on LOX IMVI melanoma, 20.6%. Further, the growth in the assay with SK-MEL-28 melanoma is 48.2%.

As for `CC1(C)CC(=O)c2c(ccc(C(=O)C[C@H](N)CO)c2N)O1`, the growth in the assay on DU-145 prostate was 38%; with K-562 leukemia it was 37.1%; in the assay on MALME-3M melanoma, 48.6%; in the assay with MDA-MB-231 breast, 54.6%; in the assay with RXF 393 renal it was 44.1%; with SF-268 CNS it was 34.2%. Further, the growth with SF-295 CNS is 42.9%; in the assay on SF-539 CNS, 23.7%; in the assay on UACC-257 melanoma, 49.1%; in the assay on HCT-15 colon, 4.43% (active); with SNB-75 CNS, 75.9%; with SNB-19 CNS it was 34.7%. Further, the growth in the assay on U251 CNS was 14.8%; in the assay on PC-3 prostate, 45.3%; in the assay on SK-MEL-5 melanoma, 47.2%; in the assay with UACC-62 melanoma, 11%; with LOX IMVI melanoma, -61.7% (active); in the assay with SK-MEL-28 melanoma, 38%.

As to `Clc1ccc(-c2nnc(-c3ccco3)o2)cc1`, the growth is 99.5% with DU-145 prostate; 93.3% with K-562 leukemia; 113% in the assay with MALME-3M melanoma; 99% in the assay with MDA-MB-231 breast; 101% in the assay on SF-268 CNS; 112% in the assay on SF-295 CNS. Moreover, the growth with SF-539 CNS is 106%; in the assay with UACC-257 melanoma, 93.5%; in the assay with M14 melanoma it was 101%; with HCT-15 colon, 112%; in the assay on HT29 colon, 105%; in the assay with SNB-75 CNS it was 89.1%. Besides, the growth is 90.6% in the assay on SNB-19 CNS; 98.7% in the assay on U251 CNS; 96.7% in the assay on PC-3 prostate; 108% with SK-MEL-5 melanoma; 93.9% in the assay on UACC-62 melanoma; 97.8% in the assay on LOX IMVI melanoma. Besides, the growth in the assay with SK-MEL-28 melanoma is 125%.

On to `Nc1nc(I)c2ncn(C3OC(CO)C(O)C3O)c2n1` (stereo not given), for which the growth in the assay on DU-145 prostate was 107%; with K-562 leukemia, 118%; in the assay with MALME-3M melanoma it was 142%; in the assay with MDA-MB-231 breast, 101%; with RXF 393 renal, 78.4%; in the assay with SF-268 CNS, 107%. Also, the growth in the assay with SF-539 CNS is 102%; in the assay on UACC-257 melanoma it was 103%; in the assay on M14 melanoma, 102%; in the assay with HCT-15 colon it was 104%; in the assay with HT29 colon, 141%; in the assay with SNB-75 CNS, 130%. Besides, the growth with SNB-19 CNS was 102%; with U251 CNS, 100%; with PC-3 prostate it was 124%; in the assay with SK-MEL-5 melanoma it was 102%; in the assay with LOX IMVI melanoma it was 93.5%; in the assay on SK-MEL-28 melanoma, 126%.

As to `O=c1[nH]c(=O)n(C2CC(O)C(CO)O2)cc1CO` (stereo not given), the growth is 111% in the assay on DU-145 prostate; 82.3% in the assay on K-562 leukemia; 90.1% in the assay on MALME-3M melanoma; 102% in the assay on MDA-MB-231 breast; 99.5% in the assay on RXF 393 renal; 99.8% in the assay with SF-268 CNS. Moreover, the growth with SF-295 CNS was 110%; with SF-539 CNS, 95.7%; in the assay on UACC-257 melanoma, 103%; in the assay on HCT-15 colon, 98.7%; in the assay with HT29 colon, 105%; in the assay on SNB-75 CNS, 84.3%. The growth was 30.2% in the assay with SNB-19 CNS; 2.98% (active) with U251 CNS; 108% with SK-MEL-5 melanoma; 79.2% in the assay with UACC-62 melanoma; 101% in the assay with SK-MEL-28 melanoma.
